Bioassay records as filed in PubChem.
A selection: hits, their analogues and other compounds. The true share with any hit is near 6.5%.
HepG2 viability: qHTS for Inhibitors of TGF-b: Cytotox Counterscreen | HepG2 CAGA-GFP viability, ATP luminescence, 18 h | Potency, µM (highest dose often 46.1 µM), actives largely listed as cytotoxic | 410,000 tested, 0.76% active
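CellTiter-Glo luminescence gave cytotoxicity after 18 hours at 37 degrees C. The cells were HepG2 CAGA-GFP in 1% FBS DMEM, stimulated with 500 pg/mL TGF-beta after compound addition. %Activity was normalised to no-cell wells (complete cell-killing) and DMSO (no toxicity), and curves were fitted and classified.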
Giardia killer: Small Molecules that selectively kill Giardia lamblia: qHTS. AID 540267, 2011. activity change, % at 7.66 µM, hits read low. Giardia lamblia trophozoite viability. 340,000 tested, 0.15% active; in the data active means activity change below about -80%; inconclusive means between about -30% and that limit;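 further: parasites exposed to compound for two days anaerobically before the ATP read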
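Giardia lamblia trophozoites (100 cells/well) were incubated with compounds for 48 h at 37 deg C under anaerobic conditions. Viability was read as ATP content by one-step luminescence after 15-30 min at room temperature.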
IL-1B inflam inh: qHTS for Inhibitors of Inflammasome Signaling: IL-1-beta AlphaLISA Primary Screen. THP-1 LPS/ATP IL-1B secretion, AlphaLISA, 16 h; active compounds read low. activity change, % at 57.5 µM. 360,000 tested, 4.7% active. AID 743279, 2014; in the data active means activity change below about -50%; inconclusive means mostly about -30% to -49%
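THP-1 cells pretreated 1 hr with compounds (up to 57.5 uM final), then stimulated with LPS (250 ng/mL final) plus ATP (1.25 mM final); secreted IL-1B measured by AlphaLISA after 16 hr, decreased signal indicating inhibition.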
HT1080 IDH1KD tx: qHTS for induction of synthetic lethality in tumor cells producing 2HG: qHTS for the HT-1080-IDH1KD cell line | HT-1080 IDH1 knockdown viability, ATP luminescence, 48 h | Potency, µM (highest dose often 46.1 µM), usual class: cytotoxic | 360,000 tested, 2% active
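Knockdown cells (IDH1KD HT-1080) received compounds 2 h after plating at 750 cells/well and were kept 48 h at 37 °C in 5% FBS RPMI. A CellTiter-Glo luminescence read gave % activity for curve fitting.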
TGFb SMAD3 inh: qHTS for Inhibitors of TGF-b; AID 588855, 2011; 410,000 tested, 1.2% active; Potency, µM (series often up to 46.1 µM), hits mostly inhibitors; HepG2 CAGA-GFP TGF-b/SMAD3 reporter, GFP fluorescence, 18 h; TGF-beta stimulated, 500 pg/mL final; further: nearly all actives have a fitted effect of over 65% in size
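HEPG2 CAGA-GFP reporter cells (1000/well, DMEM with 1% FBS) received compounds, then recombinant TGF-beta at 500 pg/mL final for 18 hours at 37 degrees C. Per-cell GFP summed per well was normalised to unstimulated and stimulated DMSO controls before curve fitting.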
HT1080NT lethal: qHTS for induction of synthetic lethality in tumor cells producing 2HG: qHTS for the HT-1080-NT fibrosarcoma cell line; HT-1080-NT fibrosarcoma viability, CellTiter-Glo ATP luminescence, 48 h; Potency, µM (highest dose often 46.1 µM), actives largely listed as cytotoxic; 360,000 tested, 1.6% active;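 further: NT is the 2HG producing partner of a matched IDH1 knockdown line; nearly all actives have a fitted effect of over 55% in size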
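HT-1080-NT; 750 cells/well; 5% FBS RPMI; 48 h compound, 37 degrees C; CellTiter-Glo luminescence; curve fitting and curve-class assignment.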
Hits are given with their value; . = inactive; ? = inconclusive; / = no result shown; ! = not confirmed by another sample; [ ] = remark or other dose. Unless noted, the call rests on the fitted dose curve; in most records, active means well fitted curve in the direction sought with a large enough effect; inconclusive means small, poorly fitted or top-dose-only effect, or another doubt; inactive means no such curve, though single readings can be large; an effect the other way counts as inactive or inconclusive.

SMILES | HepG2 viability | Giardia killer | IL-1B inflam inh | HT1080 IDH1KD tx | TGFb SMAD3 inh | HT1080NT lethal
COc1ccc(C(=O)Nc2cc3c(cc2N2CCCCC2)n(C)c(=O)n3C)cc1OC | . | . | . | . | . | .
Cc1ccc2[nH]cc(C(=O)CCl)c2c1 | . | . | -101 | 21µM | ? | 16µM
Cn1c(-c2ccc(Br)o2)nc2ccccc21 | . | ? | . | 18µM | ? | 12µM
COc1cc(NC(=O)c2ccc3c(c2)OCCO3)ccc1NC(=O)c1ccccc1Cl | . | . | -53 | . | . | .
O=C(Nc1ccccc1)c1cc(C2CCCN(C(=O)C3CC3)C2)on1 (configuration not stated) | 8.9µM | / | . | . | . | .
CCCc1cc(=O)[nH]c(SCC(=O)Nc2cc(S(=O)(=O)N3CCCCC3)ccc2C)n1 | 16µM | . | . | 15µM | ? | 10µM
O=C(CSc1nnc(SCc2cccc3ccccc23)s1)Nc1ccc(C(=O)O)cc1 | . | . | . | ? | . | .
O=C(OCc1nnc(-c2ccc(Cl)cc2)o1)c1ccc(O)cc1 | . | . | . | . | . | .
Cc1c(O)cccc1C(=O)N[C@@H](CSc1ccccc1)[C@H](O)CN1C[C@H]2CCCC[C@H]2C[C@H]1C(=O)NC(C)(C)C | 16µM! | . | ? | 18µM | ? | 13µM
Cc1ccc2[nH]cc(C(=O)CN3CCN(C)CC3)c2c1 | . | . | . | . | . | .
COc1ccc(Cl)cc1N1C(=O)C2CCCN2C1c1ccccc1F (configuration not stated) | . | . | . | . | . | .
Cc1cc(=O)[nH]c(SCC(=O)Nc2ccc(Br)cn2)n1 | . | . | . | . | . | .
CC(Oc1cccc(Cl)c1)C(=O)Nc1ccc(S(=O)(=O)N(C)C2CCN(C)CC2)cc1 (configuration not stated) | . | . | -57 | . | . | .
CC(=O)NC(CC(C)C)C(=O)NC(Cc1ccccc1)C(=O)CCl (configuration not stated) | . | . | -98 | ? | ? | .
CCN(CC)c1ccc(S(=O)(=O)N2CCOCC2)cc1NC(=O)CNCc1cccc(Cl)c1 | . | . | . | . | ? | .[9.24 µM]
CN(C)CCCNC(=O)/C(=C\c1ccc(-c2cccc([N+](=O)[O-])c2)o1)NC(=O)c1ccccc1 | . | . | -119 | ? | ? | ?
CC(=O)Nc1ccc2c(c1)-c1ccc(F)cc1C2=O | . | . | . | . | . | .
O=C(Cc1ccc(N2CCNC2=O)cc1)N1CCCC(Nc2cccc(F)c2)C1 (configuration not stated) | . | . | . | 5.8µM | ? | ?
COc1ccccc1CNC(=O)c1ccc2c(c1)nnn2C1CCCC1 | . | / | / | / | . | /
CC1(C)CC(=O)C=C(Nc2ccc(O)c(C(=O)O)c2)C1 | . | . | ? | . | . | .
CN(C(=S)Nc1ccc(SC(F)F)cc1)C(c1ccccc1)c1ccccc1 | . | . | ? | ? | ? | ?
CCOC(=O)C1CCN(C(=O)CN2C(=O)C(CC)Oc3ccccc32)CC1 (configuration not stated) | . | . | . | .[9.24 µM] | . | .
Cc1ccc(-n2ncc3c(=O)n(CC(=O)NCC4CCCO4)cnc32)cc1 (configuration not stated) | . | . | . | . | . | .
CC(=O)NC1=NN(C(C)=O)C(C)(c2ccco2)S1 (configuration not stated) | . | . | . | 23µM | . | ?
Cc1ccc(C(=O)OCC(=O)N(C)C2CCS(=O)(=O)C2)cc1S(=O)(=O)N1CCOCC1 (configuration not stated) | . | . | . | . | . | .
SMILES | HepG2 viability | Giardia killer | IL-1B inflam inh | HT1080 IDH1KD tx | TGFb SMAD3 inh | HT1080NT lethal
CCS(=O)(=O)CCn1c([N+](=O)[O-])cnc1C | . | -86 | . | . | . | .
COc1ccccc1C1=NOC(COc2ccc3c(C)cc(=O)oc3c2)C1 (configuration not stated) | . | . | . | 0.73µM | ? | 0.92µM
CCN(c1ccc(NS(=O)(=O)c2cc(Cl)ccc2Cl)cc1)C(C)C | . | . | -92 | ? | . | ?
C=CC[C@H](CC(=O)N(CCO)Cc1ccccc1)C(=O)N[C@H](COC(=O)[C@@H](CC=C)Cc1ccc(F)cc1)Cc1ccccc1 | . | . | -56 | ? | ? | 16µM
COC(=O)C1CCN(CC(=O)Nc2ccccc2Sc2ccccc2)CC1 | . | . | . | . | . | .
Cc1cccnc1C(NC(=O)C1CCN(CCCOc2ccc(F)cc2)CC1)c1ccccc1 (configuration not stated) | . | / | ? | ? | ? | ?
O=C(Cc1cccc2ccccc12)N/N=C/c1ccc(O)c([N+](=O)[O-])c1 | . | . | . | . | . | .
CC(=O)Nc1ccc(S(=O)(=O)Nc2cccc3cccnc23)cc1 | . | . | . | . | . | .
NC(=O)c1cc([N+](=O)[O-])c(Cl)cc1NCc1ccccn1 | . | . | . | . | . | .
O=C(NCc1nc(-c2ccc(C(F)(F)F)cc2)no1)Nc1cc(Cl)cc(Cl)c1 | . | . | -94 | ? | ? | ?
O=C(O)c1ccc(S(=O)(=O)/N=C2\C=C(Nc3ccccc3F)C(=O)c3ccccc32)cc1 | 4.47µM | . | -96.9 | 8.2µM | 3.16µM | ?
Cc1sc2nc(C3CC3)nc(N3CCN(C(=O)c4ccc(Cl)cc4)CC3)c2c1C | . | . | . | . | ? | .
Cc1cccc(Nc2nc(N3CCOCC3)nc(N3CCOCC3)n2)c1 | . | . | -76 | . | . | .
O=C1CSC(c2ccccc2)N1c1ccccc1F (configuration not stated) | . | . | . | . | . | .
COCCn1c(SCC(=O)Nc2nc3ccccc3s2)nnc1-c1ccoc1C | . | . | . | . | . | .
CCOc1ccc(C2c3c(-c4cc(C)ccc4O)n[nH]c3C(=O)N2Cc2cccnc2)cc1OCC (configuration not stated) | . | / | / | / | . | /
COC(=O)c1cc2ccsc2n1CC(=O)Nc1cc(Cl)ccc1OC | . | . | . | ? | ? | 7.9µM
O=C(/C=C/c1ccc2ccccc2n1)N1CCN(S(=O)(=O)c2ccccc2F)CC1 | . | . | -76 | . | ? | .
O=C(Nc1ccc(NC(=O)c2ccco2)nc1)c1ccco1 | . | ? | . | . | . | .
